Binding signal data for two sequences are collected here from publication PMC7862700, “An all-to-all approach to the identification of sequence-specific readers for epigenetic DNA modifications on cytosine”.

What all share (assay): DAPPL (digital affinity profiling via proximity ligation, sequencing); 10 mM Tris-HCl pH 7.5, 50 mM NaCl, 1 mM DTT, 4% glycerol, room temperature, 30 min; GST-TFs on glutathione beads, 16-mer random dsDNA library, 0.1% formaldehyde crosslink after washing; high values mean tight binding
What all share (conditions): protein: recombinant; tags: N-terminal GST; dsDNA, one strand shown

In test [1] the target is T1, FLI1 (Homo sapiens, UniProt Q01543 1-452).
T1 sequence: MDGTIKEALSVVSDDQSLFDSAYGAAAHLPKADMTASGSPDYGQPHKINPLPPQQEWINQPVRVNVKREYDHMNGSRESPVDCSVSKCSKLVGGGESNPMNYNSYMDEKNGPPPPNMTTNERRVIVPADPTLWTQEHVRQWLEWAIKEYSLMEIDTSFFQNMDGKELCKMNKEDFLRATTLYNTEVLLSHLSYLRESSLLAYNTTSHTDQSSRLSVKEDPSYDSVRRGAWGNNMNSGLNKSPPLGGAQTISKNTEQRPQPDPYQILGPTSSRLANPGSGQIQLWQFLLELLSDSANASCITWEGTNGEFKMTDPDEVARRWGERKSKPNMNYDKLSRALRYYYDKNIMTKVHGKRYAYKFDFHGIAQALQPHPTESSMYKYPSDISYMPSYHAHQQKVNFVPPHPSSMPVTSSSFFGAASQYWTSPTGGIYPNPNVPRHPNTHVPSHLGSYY
The method in brief: (§1)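 GST fusions of human transcription factors were expressed in yeast and captured with glutathione beads. Once given DNA barcodes and pooled alongside a tag-only sample, they were incubated for 30 min at room temperature with 200 nmole of a random double-stranded 16-mer DNA library in Tris/NaCl/DTT/glycerol buffer, then washed, crosslinked (0.1% formaldehyde), proximity-ligated, PCR-amplified and sequenced on an Illumina NextSeq500. The binding signal of each hexamer is its read frequency for a factor divided by its frequency for the tag-only sample.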

For test [2], the target named is T2, ELK1 (Homo sapiens, UniProt P19419 1-428).
T2 sequence: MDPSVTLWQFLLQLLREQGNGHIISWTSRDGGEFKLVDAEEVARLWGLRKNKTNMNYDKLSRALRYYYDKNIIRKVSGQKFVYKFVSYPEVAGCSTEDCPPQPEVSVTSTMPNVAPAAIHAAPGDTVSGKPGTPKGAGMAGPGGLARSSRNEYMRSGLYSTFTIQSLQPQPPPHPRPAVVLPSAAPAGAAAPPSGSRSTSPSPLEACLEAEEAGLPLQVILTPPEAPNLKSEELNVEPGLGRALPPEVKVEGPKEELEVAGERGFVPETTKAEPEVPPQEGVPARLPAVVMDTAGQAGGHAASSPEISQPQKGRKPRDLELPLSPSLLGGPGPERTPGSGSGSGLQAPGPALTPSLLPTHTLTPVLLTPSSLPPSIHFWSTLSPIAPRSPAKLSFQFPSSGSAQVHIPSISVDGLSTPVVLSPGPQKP
The method in brief: as §1

Test [3] has as its target T3, GABPA (Homo sapiens, UniProt Q06546 1-454).
T3 sequence: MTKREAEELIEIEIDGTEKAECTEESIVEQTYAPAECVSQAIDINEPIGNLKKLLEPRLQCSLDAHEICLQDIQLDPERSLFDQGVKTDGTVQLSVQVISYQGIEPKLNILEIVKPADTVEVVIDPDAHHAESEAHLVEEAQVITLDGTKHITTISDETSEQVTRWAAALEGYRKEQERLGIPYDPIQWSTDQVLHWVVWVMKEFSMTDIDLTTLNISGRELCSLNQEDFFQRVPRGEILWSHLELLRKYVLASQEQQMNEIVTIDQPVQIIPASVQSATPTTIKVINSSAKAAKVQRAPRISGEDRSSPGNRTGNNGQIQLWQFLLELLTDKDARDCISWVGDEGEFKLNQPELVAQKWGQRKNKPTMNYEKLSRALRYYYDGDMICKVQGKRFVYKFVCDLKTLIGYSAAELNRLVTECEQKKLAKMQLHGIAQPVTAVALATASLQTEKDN
The method in brief:
as §1

The target of test [4] is T4, ERG (Homo sapiens, UniProt P11308 1-479).
T4 sequence: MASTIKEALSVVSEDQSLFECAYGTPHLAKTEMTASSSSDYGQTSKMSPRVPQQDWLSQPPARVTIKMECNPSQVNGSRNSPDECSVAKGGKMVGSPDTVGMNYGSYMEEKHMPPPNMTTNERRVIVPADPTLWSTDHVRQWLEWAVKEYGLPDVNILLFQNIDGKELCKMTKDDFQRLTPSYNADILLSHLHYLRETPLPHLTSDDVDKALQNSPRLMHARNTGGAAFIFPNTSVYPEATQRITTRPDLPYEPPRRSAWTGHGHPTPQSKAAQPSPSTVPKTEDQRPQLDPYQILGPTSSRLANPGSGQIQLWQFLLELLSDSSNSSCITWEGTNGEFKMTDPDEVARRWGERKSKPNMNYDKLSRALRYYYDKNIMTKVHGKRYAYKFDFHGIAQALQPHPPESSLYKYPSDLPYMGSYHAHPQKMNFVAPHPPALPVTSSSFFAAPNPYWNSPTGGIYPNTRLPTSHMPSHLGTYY
In a few lines:
as §1

Test [5] has as its target ELF1 (Homo sapiens, UniProt P32519 1-619). In a few lines:
as §1

For test [6], the target named is T5, EHF (Homo sapiens, UniProt Q9NZC4 1-300).
T5 sequence: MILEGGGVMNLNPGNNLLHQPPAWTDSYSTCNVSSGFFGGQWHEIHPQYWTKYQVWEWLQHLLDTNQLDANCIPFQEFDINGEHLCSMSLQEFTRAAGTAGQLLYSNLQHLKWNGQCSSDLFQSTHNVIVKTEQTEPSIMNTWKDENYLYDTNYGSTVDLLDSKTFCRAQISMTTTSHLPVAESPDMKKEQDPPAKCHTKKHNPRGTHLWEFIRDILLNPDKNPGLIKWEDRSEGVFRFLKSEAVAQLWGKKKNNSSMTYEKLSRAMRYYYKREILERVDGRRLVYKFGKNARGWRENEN
The method in brief: as §1

Test [7] concerns the target SPI1 (Homo sapiens, UniProt P17947 1-270). In a few lines:
as §1

Test [8] has as its target SPIB (Homo sapiens, UniProt Q01892 1-262). In a few lines: as §1
Test [9] addresses T6, ELK3 (Homo sapiens, UniProt P41970 1-407).
T6 sequence: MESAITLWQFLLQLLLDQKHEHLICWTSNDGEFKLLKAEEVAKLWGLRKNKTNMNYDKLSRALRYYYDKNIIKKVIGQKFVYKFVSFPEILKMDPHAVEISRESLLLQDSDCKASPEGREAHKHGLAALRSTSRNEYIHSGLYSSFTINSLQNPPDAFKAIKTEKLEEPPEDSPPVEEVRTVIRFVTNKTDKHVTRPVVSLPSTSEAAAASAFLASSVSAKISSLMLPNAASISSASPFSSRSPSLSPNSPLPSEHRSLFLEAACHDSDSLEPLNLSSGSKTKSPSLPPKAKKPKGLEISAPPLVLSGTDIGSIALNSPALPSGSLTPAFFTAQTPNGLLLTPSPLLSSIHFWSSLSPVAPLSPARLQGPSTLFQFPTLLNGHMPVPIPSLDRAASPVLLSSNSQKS
In a few lines:
as §1

Test [10] concerns the target T7, FEV (Homo sapiens, UniProt Q99581 1-238).
T7 sequence: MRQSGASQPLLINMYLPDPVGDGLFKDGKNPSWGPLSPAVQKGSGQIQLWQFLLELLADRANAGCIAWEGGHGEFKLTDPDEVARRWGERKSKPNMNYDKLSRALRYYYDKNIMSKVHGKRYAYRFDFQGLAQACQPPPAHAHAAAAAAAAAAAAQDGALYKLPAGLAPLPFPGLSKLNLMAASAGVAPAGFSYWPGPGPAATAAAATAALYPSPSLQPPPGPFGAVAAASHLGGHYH
In a few lines: as §1

In test [11] the target is ETV5 (Homo sapiens, UniProt P41161 1-510). The method in brief: as §1
Test [12] addresses T8, SPIC (Homo sapiens, UniProt Q8N5J4 1-248).
T8 sequence: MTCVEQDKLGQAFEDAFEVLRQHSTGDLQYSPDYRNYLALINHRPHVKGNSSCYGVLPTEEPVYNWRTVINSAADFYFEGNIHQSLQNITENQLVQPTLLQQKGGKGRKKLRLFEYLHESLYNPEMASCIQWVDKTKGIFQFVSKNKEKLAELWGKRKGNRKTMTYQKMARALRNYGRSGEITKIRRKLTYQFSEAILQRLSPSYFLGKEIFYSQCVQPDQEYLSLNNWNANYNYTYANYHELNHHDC
In a few lines:
as §1

For test [13], the target named is ELF4 (Homo sapiens, UniProt Q99607 1-663). In a few lines: as §1
Test [14] has as its target T9, ELK4 (Homo sapiens, UniProt P28324-2 1-405).
T9 sequence: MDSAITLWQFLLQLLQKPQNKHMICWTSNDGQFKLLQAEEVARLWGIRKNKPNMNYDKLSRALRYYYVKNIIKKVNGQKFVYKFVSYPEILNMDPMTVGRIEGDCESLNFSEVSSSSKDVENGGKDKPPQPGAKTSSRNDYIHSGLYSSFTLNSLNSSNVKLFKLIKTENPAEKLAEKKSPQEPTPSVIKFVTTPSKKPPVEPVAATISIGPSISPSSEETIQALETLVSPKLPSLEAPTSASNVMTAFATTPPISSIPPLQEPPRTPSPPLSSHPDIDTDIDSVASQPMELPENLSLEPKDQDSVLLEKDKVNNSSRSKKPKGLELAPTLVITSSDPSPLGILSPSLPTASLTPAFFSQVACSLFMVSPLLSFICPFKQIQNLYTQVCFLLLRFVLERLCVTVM
In a few lines: as §1

For test [15], the target named is T10, ETV2 (Homo sapiens, UniProt O00321 1-342).
T10 sequence: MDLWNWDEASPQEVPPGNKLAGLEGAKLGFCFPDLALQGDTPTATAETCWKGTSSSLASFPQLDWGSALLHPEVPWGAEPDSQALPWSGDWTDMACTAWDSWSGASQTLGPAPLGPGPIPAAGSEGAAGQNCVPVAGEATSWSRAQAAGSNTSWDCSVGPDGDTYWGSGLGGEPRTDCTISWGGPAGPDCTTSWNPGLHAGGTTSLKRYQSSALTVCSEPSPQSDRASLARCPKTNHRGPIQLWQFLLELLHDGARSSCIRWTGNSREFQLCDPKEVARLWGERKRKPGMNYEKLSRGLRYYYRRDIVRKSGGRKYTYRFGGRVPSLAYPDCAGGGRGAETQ
In a few lines:
as §1

The target in test [16] is T11, ELF3 (Homo sapiens, UniProt P78545 1-371).
T11 sequence: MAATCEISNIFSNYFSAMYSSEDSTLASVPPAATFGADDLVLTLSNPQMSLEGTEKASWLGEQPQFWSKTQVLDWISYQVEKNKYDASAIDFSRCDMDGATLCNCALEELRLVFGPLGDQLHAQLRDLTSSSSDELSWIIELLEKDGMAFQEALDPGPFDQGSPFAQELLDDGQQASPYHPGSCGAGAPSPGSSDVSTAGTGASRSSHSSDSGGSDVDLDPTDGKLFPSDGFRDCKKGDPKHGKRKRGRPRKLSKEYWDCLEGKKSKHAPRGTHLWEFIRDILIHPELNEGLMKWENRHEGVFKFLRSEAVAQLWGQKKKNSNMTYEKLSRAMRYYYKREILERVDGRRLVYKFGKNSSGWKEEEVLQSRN
In a few lines: as §1

For test [17], the target named is ETV1 (Homo sapiens, UniProt P50549 1-477). In a few lines:
as §1

ETV5, sequence (P41161 whole entry): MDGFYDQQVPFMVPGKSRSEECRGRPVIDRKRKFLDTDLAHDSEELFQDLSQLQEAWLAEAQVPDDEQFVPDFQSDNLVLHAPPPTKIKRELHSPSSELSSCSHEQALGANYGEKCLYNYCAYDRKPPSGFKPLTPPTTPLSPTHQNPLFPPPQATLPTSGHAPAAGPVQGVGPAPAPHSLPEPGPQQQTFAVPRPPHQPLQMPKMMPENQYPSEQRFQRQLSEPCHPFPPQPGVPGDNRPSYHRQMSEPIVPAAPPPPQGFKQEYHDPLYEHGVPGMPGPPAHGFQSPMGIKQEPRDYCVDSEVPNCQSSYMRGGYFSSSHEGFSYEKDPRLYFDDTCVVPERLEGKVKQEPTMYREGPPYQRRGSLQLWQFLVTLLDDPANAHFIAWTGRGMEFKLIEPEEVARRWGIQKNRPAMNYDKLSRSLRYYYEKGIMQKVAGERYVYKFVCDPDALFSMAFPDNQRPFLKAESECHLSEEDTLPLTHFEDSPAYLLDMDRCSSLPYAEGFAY
SPIB, sequence (Q01892 whole entry): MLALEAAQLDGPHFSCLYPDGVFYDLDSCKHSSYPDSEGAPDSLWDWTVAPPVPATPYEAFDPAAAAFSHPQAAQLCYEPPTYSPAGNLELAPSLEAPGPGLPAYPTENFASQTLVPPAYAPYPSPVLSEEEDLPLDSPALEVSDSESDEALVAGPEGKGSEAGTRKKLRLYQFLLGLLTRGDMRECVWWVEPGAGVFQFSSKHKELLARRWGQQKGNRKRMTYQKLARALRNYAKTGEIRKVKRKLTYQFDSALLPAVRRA
ELF1, sequence (P32519 whole entry): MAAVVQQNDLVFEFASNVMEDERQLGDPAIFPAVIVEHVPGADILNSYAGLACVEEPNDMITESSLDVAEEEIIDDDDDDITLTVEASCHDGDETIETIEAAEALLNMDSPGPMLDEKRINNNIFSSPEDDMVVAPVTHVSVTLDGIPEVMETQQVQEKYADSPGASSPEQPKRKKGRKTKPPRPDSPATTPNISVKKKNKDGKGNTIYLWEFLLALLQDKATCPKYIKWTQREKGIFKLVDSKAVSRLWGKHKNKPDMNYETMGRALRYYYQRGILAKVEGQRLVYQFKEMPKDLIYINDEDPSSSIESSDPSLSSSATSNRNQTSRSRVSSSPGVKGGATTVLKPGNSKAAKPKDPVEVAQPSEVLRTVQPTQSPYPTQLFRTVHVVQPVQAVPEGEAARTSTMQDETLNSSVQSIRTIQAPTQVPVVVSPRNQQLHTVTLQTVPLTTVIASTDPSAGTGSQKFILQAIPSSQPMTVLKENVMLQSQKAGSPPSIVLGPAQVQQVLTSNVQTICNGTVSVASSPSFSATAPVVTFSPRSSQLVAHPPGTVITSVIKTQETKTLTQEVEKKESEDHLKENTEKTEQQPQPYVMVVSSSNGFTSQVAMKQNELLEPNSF
ETV1, sequence (P50549 whole entry): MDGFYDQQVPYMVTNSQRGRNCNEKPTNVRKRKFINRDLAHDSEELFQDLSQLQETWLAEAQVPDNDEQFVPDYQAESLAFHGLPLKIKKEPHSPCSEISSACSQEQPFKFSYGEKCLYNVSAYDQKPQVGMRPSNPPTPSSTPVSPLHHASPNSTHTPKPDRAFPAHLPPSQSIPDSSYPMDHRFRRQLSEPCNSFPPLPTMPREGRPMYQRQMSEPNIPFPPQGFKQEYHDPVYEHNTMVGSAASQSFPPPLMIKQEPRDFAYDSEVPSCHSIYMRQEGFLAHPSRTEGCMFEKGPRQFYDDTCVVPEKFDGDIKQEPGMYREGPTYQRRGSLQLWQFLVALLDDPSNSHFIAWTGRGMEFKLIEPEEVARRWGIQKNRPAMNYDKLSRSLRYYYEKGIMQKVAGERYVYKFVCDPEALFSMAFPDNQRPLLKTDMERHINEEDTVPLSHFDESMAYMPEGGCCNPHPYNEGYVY
ELF4, sequence (Q99607 whole entry): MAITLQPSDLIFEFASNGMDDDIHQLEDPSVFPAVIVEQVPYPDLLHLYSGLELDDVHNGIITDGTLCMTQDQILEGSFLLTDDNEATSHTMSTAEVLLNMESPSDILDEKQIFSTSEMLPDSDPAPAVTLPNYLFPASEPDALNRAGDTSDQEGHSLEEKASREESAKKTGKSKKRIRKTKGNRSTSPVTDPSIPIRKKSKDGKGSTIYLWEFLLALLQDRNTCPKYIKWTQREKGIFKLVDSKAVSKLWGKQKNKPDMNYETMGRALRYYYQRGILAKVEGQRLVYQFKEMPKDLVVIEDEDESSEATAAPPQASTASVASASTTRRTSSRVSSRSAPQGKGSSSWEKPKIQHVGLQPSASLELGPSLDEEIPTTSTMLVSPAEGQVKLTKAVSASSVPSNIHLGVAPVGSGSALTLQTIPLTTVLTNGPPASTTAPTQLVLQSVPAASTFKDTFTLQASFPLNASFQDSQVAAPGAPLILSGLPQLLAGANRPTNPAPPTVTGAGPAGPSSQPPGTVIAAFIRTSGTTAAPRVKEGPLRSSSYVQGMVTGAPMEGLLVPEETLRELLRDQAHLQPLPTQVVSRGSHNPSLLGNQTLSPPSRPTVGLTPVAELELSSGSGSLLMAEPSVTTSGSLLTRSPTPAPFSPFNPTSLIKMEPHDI

Regarding TGCGGA, the binding signal was 1.35 fold enrichment (6-mer frequency, TF over GST control) in [1]; 1.27 fold enrichment (6-mer frequency, TF over GST control) in [2]; 1.2 fold enrichment (6-mer frequency, TF over GST control) in test [3]; 1.37 fold enrichment (6-mer frequency, TF over GST control) in [4]; 1.32 fold enrichment (6-mer frequency, TF over GST control) in [5]; 1.37 fold enrichment (6-mer frequency, TF over GST control) in [6]. In addition, the binding signal in test [7] is 1.85 fold enrichment (6-mer frequency, TF over GST control); in test [8], 1.29 fold enrichment (6-mer frequency, TF over GST control); in test [9], 1.23 fold enrichment (6-mer frequency, TF over GST control); in [10], 1.19 fold enrichment (6-mer frequency, TF over GST control); in test [11] it was 1.47 fold enrichment (6-mer frequency, TF over GST control); in [12], 1.44 fold enrichment (6-mer frequency, TF over GST control). Besides, the binding signal in test [13] was 1.24 fold enrichment (6-mer frequency, TF over GST control); in test [14], 1.13 fold enrichment (6-mer frequency, TF over GST control); in test [15], 1.37 fold enrichment (6-mer frequency, TF over GST control); in [16], 1.74 fold enrichment (6-mer frequency, TF over GST control); in [17] it was 1.37 fold enrichment (6-mer frequency, TF over GST control).

Regarding GCGGAA, the binding signal was 1.37 fold enrichment (6-mer frequency, TF over GST control) in [1]; 1.33 fold enrichment (6-mer frequency, TF over GST control) in [2]; 1.29 fold enrichment (6-mer frequency, TF over GST control) in test [3]; 1.46 fold enrichment (6-mer frequency, TF over GST control) in test [4]; 1.28 fold enrichment (6-mer frequency, TF over GST control) in test [5]; 1.52 fold enrichment (6-mer frequency, TF over GST control) in test [6]. In addition, the binding signal in test [7] was 2.18 fold enrichment (6-mer frequency, TF over GST control); in [8], 1.49 fold enrichment (6-mer frequency, TF over GST control); in test [9], 1.37 fold enrichment (6-mer frequency, TF over GST control); in [10], 1.34 fold enrichment (6-mer frequency, TF over GST control); in test [11] it was 1.56 fold enrichment (6-mer frequency, TF over GST control); in [12], 1.5 fold enrichment (6-mer frequency, TF over GST control). The binding signal in [13] was 1.21 fold enrichment (6-mer frequency, TF over GST control); in [14] it was 1.05 fold enrichment (6-mer frequency, TF over GST control); in test [15], 1.34 fold enrichment (6-mer frequency, TF over GST control); in test [16] it was 1.53 fold enrichment (6-mer frequency, TF over GST control); in [17], 1.42 fold enrichment (6-mer frequency, TF over GST control).
